# Reference: PMC8384837, “Expanding the binding specificity for RNA recognition by a PUF domain”
# Molecular target: PUM1 PUF domain R4-DYG (Homo sapiens, UniProt Q14671 828-1176, N971D;H972Y;Q975G)
# Assay: yeast three-hybrid, YBZ-1, SC-Leu-His + 0.5 mM 3-AT, 4 days
# Settings: tags: N-Gal4 AD-HA kept; label: inside an RPR1-promoter hybrid RNA with tandem MS2 sites; ssRNA
# Outline: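 The interaction score is the log change in how often each variant appears, from input to selection. Frequencies came from PCR-amplified, Illumina-sequenced repeat regions of Pumilio-1 PUF domain libraries grown in strain YBZ-1 (LexA–MS2 coat fusion, HIS3 reporter) alongside matching RNA elements. Input plates were SC-Leu and selection plates were SC-Leu-His + 0.5 mM 3-AT, each for four days, and the log2 calculation used a pseudocount of 1 where a variant was absent.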
row,Sequence,binding signal
1,GGCUAGAACUAGUGGAUCCCCCGGCGCCCGGCGGCUCGAGCCCGGGUAAGUGUAAAUAGUCUGCAUGCCGCCGGGCGCCAUGCCUGCAGGUCGACUCUAGAAAACAUG,6.38 log2 enrichment (interaction score)
2,GGCUAGAACUAGUGGAUCCCCCGGCGCCCGGCGGCUCGAGCCCGGGUAAGUGUAUAUAGUCUGCAUGCCGCCGGGCGCCAUGCCUGCAGGUCGACUCUAGAAAACAUG,6.59 log2 enrichment (interaction score)
3,GGCUAGAACUAGUGGAUCCCCCGGCGCCCGGCGGCUCGAGCCCGGGUAAGUGUACAUAGUCUGCAUGCCGCCGGGCGCCAUGCCUGCAGGUCGACUCUAGAAAACAUG,5.37 log2 enrichment (interaction score)
